# Data published in article PMC4336329 (PLoS ONE, 2015).
# The campaign covered roughly 310,000 compounds. About 14,000 (4.5%) showed an effect of 50% or more. Effects have a minus sign here. This excerpt belongs to a sample that is enriched for strong results.
# Target: human ether-à-go-go-related gene (hERG) potassium channel (human, UniProt Q12809)
# Assay: primary screen, population patch clamp on CHO cells stably expressing hERG; higher = less effect of the substance
# 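Further: peak tail current of the secondary pulse compared with the same well before compound.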
# Sequence of human ether-à-go-go-related gene (hERG) potassium channel (Q12809 whole entry, looked up): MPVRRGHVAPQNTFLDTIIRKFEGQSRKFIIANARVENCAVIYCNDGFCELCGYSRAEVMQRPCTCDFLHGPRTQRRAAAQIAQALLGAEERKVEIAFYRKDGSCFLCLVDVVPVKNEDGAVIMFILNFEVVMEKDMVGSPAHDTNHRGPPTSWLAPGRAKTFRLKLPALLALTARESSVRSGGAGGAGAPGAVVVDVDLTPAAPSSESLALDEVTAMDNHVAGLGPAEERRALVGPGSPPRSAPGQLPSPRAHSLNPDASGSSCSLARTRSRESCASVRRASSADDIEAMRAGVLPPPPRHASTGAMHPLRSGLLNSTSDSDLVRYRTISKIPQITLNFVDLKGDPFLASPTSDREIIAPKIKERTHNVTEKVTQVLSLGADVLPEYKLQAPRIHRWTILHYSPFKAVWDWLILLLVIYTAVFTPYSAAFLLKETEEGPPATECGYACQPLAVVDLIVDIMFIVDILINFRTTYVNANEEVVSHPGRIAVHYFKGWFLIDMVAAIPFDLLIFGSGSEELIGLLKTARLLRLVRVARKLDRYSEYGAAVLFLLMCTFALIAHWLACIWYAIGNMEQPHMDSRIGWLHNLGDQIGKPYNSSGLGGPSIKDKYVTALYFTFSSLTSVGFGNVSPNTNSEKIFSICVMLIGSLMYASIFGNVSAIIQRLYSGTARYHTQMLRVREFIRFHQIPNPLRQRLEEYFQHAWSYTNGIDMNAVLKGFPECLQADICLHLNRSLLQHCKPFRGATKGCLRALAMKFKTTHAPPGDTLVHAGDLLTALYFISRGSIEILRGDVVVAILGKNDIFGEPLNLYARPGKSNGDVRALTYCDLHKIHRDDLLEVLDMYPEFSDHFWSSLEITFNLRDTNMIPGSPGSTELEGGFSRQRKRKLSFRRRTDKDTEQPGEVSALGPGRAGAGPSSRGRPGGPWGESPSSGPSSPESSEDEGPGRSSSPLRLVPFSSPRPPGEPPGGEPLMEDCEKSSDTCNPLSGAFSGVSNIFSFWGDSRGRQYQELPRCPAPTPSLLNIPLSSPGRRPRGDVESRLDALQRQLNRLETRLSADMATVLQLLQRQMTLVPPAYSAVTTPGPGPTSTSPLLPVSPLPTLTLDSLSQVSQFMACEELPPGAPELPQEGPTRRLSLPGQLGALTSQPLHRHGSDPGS
row,SMILES,"hERG current change (%, negative = inhibition) at 10uM [%]"
1,Cn1c(=O)n(CCCOc2ccc(Cl)cc2)c2ccccc21,-13.7
2,COc1cc(O)c(C(CCN2CCCC(C)C2)c2cc(OC)c(OC)c(OC)c2)c(OC)c1 (centres unmarked),5.07
3,CCOc1ccc(NC(=O)C2CCCN(C(=O)Nc3ccccc3)C2)cc1 (centres unmarked),2.35
4,CC(=O)Nc1ccc(Nc2c3ccccc3nc3ccccc23)cc1,-55.7
5,COc1cc(/C=N/NC(=O)c2cc(C)n(-c3ccc(F)cc3)c2C)cc(OC)c1O,-13.4
6,Nn1c(Cc2ccccc2F)nnc1SCCOc1ccc(Cl)cc1,-14.1
7,Cc1cc(C=C(C#N)C#N)ccc1N1CCCC1,-65
8,Cl.O=C(O)c1ccc(Nc2c3ccccc3nc3ccccc23)cc1,-2.61
9,CCNC(=O)/C(=C\c1ccc2c(c1)OCO2)NC(=O)c1ccc(Br)cc1,-69.7
10,COc1ccc(C(=O)NC(C)c2ccc(-n3ccnc3)cc2)c(OC)c1OC (centres unmarked),-53.1
11,CC1(C)C2CC=C(/C=N/NC(=O)c3ccccc3Br)C1C2 (centres unmarked),-2.58
12,CCN(CC)c1ccc(NC(=O)c2cnc3ccccn3c2=O)c(C)c1,4.51
13,CCOc1ccc(NC(=O)Cn2c(=O)n(CCCC(=O)NC3CCN(Cc4ccccc4)CC3)c(=O)c3ccccc32)cc1,-38
14,O=[N+]([O-])c1ccccc1/C=N/NC1=NCCN1,7.6
15,COc1cc(CNCCc2ccc3c(c2)OCO3)cc(OC)c1OC.O=C(O)C(=O)O,-14.2
16,O=C(CN1CCCCC1)Nc1ccccc1Cl,21.1
17,CCCCN1C[C@H](Cc2ccccc2)[C@@H](CC(=O)Nc2ccccc2)C1=O,-25.4
18,COc1ccc(-c2nnnn2-c2ccccc2OC)cc1,-9.02
19,O=C(Nc1nnc(C2=COCCO2)o1)c1cccc(F)c1,16.7
20,CC(=O)c1ccc(NS(=O)(=O)c2c(C)cc(C)cc2C)cc1,17.9
21,CC1(c2nnc(-c3ccncc3)o2)CC(c2c(Cl)cccc2Cl)=NO1 (centres unmarked),-69.8

row,SMILES,"hERG current change (%, negative = inhibition) at 10uM [%]"
1,COC(=O)c1[nH]c2ccc(C)cc2c1NC(=O)CCN1CCN(Cc2ccc3c(c2)OCO3)CC1,-66.1
2,O=C(NCC(c1ccco1)N1CCc2ccccc2C1)c1cccc(Br)c1 (centres unmarked),-5.34
3,COc1ccc(CSC(=N)N)cc1[N+](=O)[O-].Cl,-3.72
4,O=C(N/C(=C/c1cccc([N+](=O)[O-])c1)C(=O)N1CCCCC1)c1ccco1,-2.24
5,Cc1ccc(CN(C(=O)c2cc3ccccc3oc2=O)C2CCS(=O)(=O)C2)cc1 (centres unmarked),-34
6,CCOC(=O)c1ccc(Nc2c(OCC)c(=O)c2=O)cc1,-15.4
7,Cc1ccc(SCC(=O)NCCc2ccc(F)cc2)cc1,-0.26
8,COc1ccc(-c2nc(-c3ccccc3)ncc2S(C)(=O)=O)cc1,13
9,Cc1ccccc1CN1C[C@@H]2C[C@@H](c3cn[nH]c3-c3ccccc3)N3CCC[C@@]23C1=O,-5.95
10,COc1ccc(S(=O)(=O)N2CCCC2C(=O)NCc2ccccc2Cl)cc1 (centres unmarked),-12.4
11,CC(=O)c1cc(F)c(N2CCN(C(=O)COc3ccccc3F)CC2)cc1C,-7.84
12,CN(C)C1(CNC(=O)CC(NC(=O)c2ccccc2Cl)c2ccccc2)CCCCC1 (centres unmarked),-31.3
13,COc1ccc(/C=N/n2c(C3CCCCC3)n[nH]c2=S)c(OC)c1,23.6
14,O=c1[nH]c(=O)n(C2OC(CO)C(O)C2O)cc1Br (centres unmarked),26.2
15,CN(C)CCCNc1cc(-c2ccccc2)nc2cc(-c3cccc(F)c3)nn12,-15.9
16,N=c1c2c(ncn1CCCO)Oc1cc(O)ccc1C2c1ccccc1 (centres unmarked),-33.7
17,COc1ccc(N2CCN(C(=O)c3ccc(CNS(=O)(=O)c4ccc(C)cc4)cc3)CC2)cc1,13.9
18,CC(C)Cc1ccc(CN2CCCC(NC(=O)c3cnc4ccccn4c3=O)C2)cc1 (centres unmarked),-71.8
19,COCCn1c(C)nnc1SCC(=O)NNC(=O)c1ccc(Cl)cc1,16.4
20,Cc1cc(C)n(-c2nc(C)nc(NCc3ccccc3)n2)n1,-86.9
21,CC1=CC(C)(C)Nc2ccc(OC(=O)c3ccco3)cc21,-0.0756

row,SMILES,"hERG current change (%, negative = inhibition) at 10uM [%]"
1,COc1ccccc1C(CNC(=O)c1cc(S(=O)(=O)N2CCOCC2)ccc1C)N1CCCC1 (centres unmarked),2.53
2,O=C(NCc1ccc2c(c1)OCO2)c1ccc(COc2cc(Cl)ccc2Cl)o1,11.7
3,O=C(CSc1nnc(COc2ccccc2)n1-c1ccccc1)c1ccccc1,11.2
4,CCOC(=O)c1ccc(NC(=O)CCCN2C(=O)NC3(CCCC3)C2=O)cc1,-3.62
5,O=C(CN1CCCCCCC1)Nc1cc(Cl)cc(Cl)c1,1.75
6,O=C(c1cccs1)N1CCN(c2nc3c(F)cc(F)cc3s2)CC1,-50.1
7,COc1ccc(CC(=O)N2CCc3cc(OC)c(OC)cc3C2)cc1,-6.59
8,Cc1ccccc1N1CCN(C2CCCN(C(=O)CCc3c(C)noc3C)C2)CC1 (centres unmarked),-46.3
9,Cc1ccc2c(Cl)cc(Cl)c(OCc3c(C)noc3C)c2n1,8.92
10,O=C(CSc1nnc2scc(-c3ccccc3)n12)N1CCN(Cc2ccccc2)CC1,-41.8
11,O=C(CCNC(=O)c1ccc([N+](=O)[O-])cc1)Nc1cccc(S(=O)(=O)N2CCCCCC2)c1,-75.1
12,COc1ccccc1NC(=S)N(Cc1ccccc1)Cc1cccs1,14.9
13,C=CCN1C(=O)c2ccc(C(=O)N(CC)CC(=O)Nc3ccc(OC)cc3)cc2C1=O,-20
14,CCOC(=O)C1=C(CC)OC(N)=C(C#N)C1c1ccsc1 (centres unmarked),1.69
15,Cn1ncc2c(Nc3cccc([N+](=O)[O-])c3)ncnc21,7.09
16,Cc1ccccc1OCC(=O)NN1C(=O)C2C3C=CC(O3)C2C1=O (centres unmarked),12.3
17,CCCCCc1nnc(NC(=O)C2CCCO2)s1 (centres unmarked),-1.64
18,COc1cc(Nc2ccc(S(=O)(=O)N3CCN(C)CC3)cc2[N+](=O)[O-])cc(OC)c1,-28.6
19,COC(=O)c1ccc(COc2ccc(C)c(C)c2)o1,12.3
20,CC1CCN(CCc2nc3ccccc3[nH]2)CC1,-63.7
21,COc1ccccc1N(C(=O)CCl)c1cn(C(C)=O)c2ccccc12,-10.6

row,SMILES,"hERG current change (%, negative = inhibition) at 10uM [%]"
1,CCN1CCN(c2nc3c(C)cccn3c(=O)c2/C=C(\C#N)S(=O)(=O)c2ccc(Cl)cc2)CC1,-44.9
2,COc1ccccc1N1CCN(C(=O)CSc2nc3ncnc(N)c3[nH]2)CC1,21.3
3,FC(F)(F)c1cccc(N2CCN(C3CC4CCC3C4)CC2)c1 (centres unmarked),-1.68
4,Cc1ccc(C(=O)N/C(=C/c2ccco2)C(=O)NCCc2c[nH]c3ccccc23)cc1,-46
5,CC[N+](CC)(CCCCS(=O)(=O)[O-])CCNP1(=O)C=C(c2ccccc2)OC(c2ccccc2)=C1,9.75
6,CC(Cc1ccccc1)NC(=O)/C=C/c1ccc([N+](=O)[O-])cc1 (centres unmarked),-51.7
7,CC(=O)OCc1cc(-c2nc3ccccc3[nH]c2=O)nn1-c1ccc(Cl)cc1,18
8,COc1ccc(N2CC(C(=O)OCC(=O)c3ccccc3)CC2=O)cc1 (centres unmarked),-9.34
9,OC(COc1ccc(F)cc1)CN1CCN(CC(O)COc2ccc(F)cc2)CC1 (centres unmarked),-71.5
10,O=C(COc1ccc(Cl)cc1)N1CCN(c2ccc([N+](=O)[O-])c(N3CCCCC3)c2)CC1,2.92
11,COc1cccc(-c2ccc3ncnc(NCc4cccc(C)c4)c3c2)c1,-0.57
12,CC(Oc1ccc(Cl)cc1)c1ccnn1S(=O)(=O)c1ccccc1 (centres unmarked),5.02
13,CCN1CCN(c2ccc(S(=O)(=O)N3CCCCC3)cc2NC(=O)c2ccc(OC(F)F)cc2)CC1,-57.2
14,N#Cc1ccccc1OCC(=O)Nc1c(C(=O)C2CC2)oc2ccccc12,2.52
15,Cn1c(-c2ccc(Br)cc2)cnc1NCc1cccnc1,-41.3
16,CN(C)CCCN(C(=O)c1ccc(S(=O)(=O)N2CCCCC2)cc1)c1nc2cc3c(cc2s1)OCO3.Cl,-70.4
17,O=C(CSc1nc2ccccc2[nH]1)c1ccco1,-4.74
18,CCOc1ccccc1NC(=O)C(Sc1nnc2ccccn12)c1ccccc1 (centres unmarked),-12.5
19,O=C(Nc1nccs1)c1cccc(S(=O)(=O)N2CCCC2)c1,-6.01
20,CN(C)S(=O)(=O)c1ccc(N2CCCC2)c(C(=O)Nc2nc(-c3cc(F)ccc3F)cs2)c1,0.334
